Results on 5 compounds are retold here after PubChem BioAssay.

Calls of active or inactive are those of the source. Unless noted, no stated cut-off is given here; in the data, active means inhibition above about 80%; inactive means the rest.

The nature of test [1]: growth inhibition, single agent or in combination, cell-based, chromothripsis tumors, cisplatin or BGB combos (AID 1671449).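 Further: cells exposed for 96 hours; 0% = vehicle DMSO and 100% = killing by high DMSO.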 The note with it: LFS_MB_P medulloblastoma cells.
Test [2] can be described thus: growth inhibition, single agent and combos, cell-based, chromothripsis tumors, cisplatin or BGB combos (AID 1671450).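 Further: cells exposed to compound for four days; 0% = vehicle DMSO and 100% = cell killing by high DMSO.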 The note with it: HDN33 neuroblastoma cells, stronger effect = higher value.
Test [3] is described as follows: growth inhibition, single agents and combos, ICB984, cell-based, cisplatin or BGB combos, synergistic combos for chromothripsis tumors (AID 1671451; call rule not given here;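 further: cells exposed for 96 hours before readout; 0% = vehicle DMSO and 100% = killing by high DMSO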). The note with it: ICB984 medulloblastoma cells, drug combinations, stronger effect = higher value.
Test [4] can be described thus: growth inhibition, single agents and combos, LFS_MB_1R, cell-based, cisplatin or BGB combos, synergistic combos for chromothripsis tumors (AID 1671452).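 Further: cells exposed for 96 hours before readout.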 The note with it: LFS_MB_1R medulloblastoma cells, stronger effect = higher value.
Test [5] in a line: growth inhibition, single agents and combos, HTB85, cell-based, BGB or cisplatin IC20 combos, synergistic combos for chromothripsis tumors (AID 1671453).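 Further: cells exposed for 96 hours before readout; 0% = vehicle DMSO and 100% = high DMSO killing control.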 The note with it: HTB85 osteosarcoma cells, drug combinations, stronger effect = higher value.
Test [6] in a line: growth inhibition, single agents and combos, CRL2098, cell-based, BGB or cisplatin IC20 combos, synergistic combos for chromothripsis tumors (AID 1671454).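 Further: cells exposed for 96 h before readout; 0% = vehicle DMSO and 100% = killing by high DMSO.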 The note with it: CRL2098 osteosarcoma cells, drug combinations, stronger effect = higher value.
Test [7] is described as follows: growth inhibition, single agents and combos, HD-MB03, cell-based, BGB or cisplatin IC20 combos, synergistic combos for chromothripsis tumors (AID 1671455; in the data active means inhibition above about 83%;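 further: 0% = vehicle DMSO and 100% = high DMSO as cytotoxic control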). The note with it: HD-MB03 medulloblastoma cells, stronger effect = higher value.
Test [8] is described as follows: growth inhibition, single agents and combos, UWB1.289, cell-based, BGB or cisplatin combos, synergistic combos for chromothripsis tumors (AID 1671456).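 Further: cells exposed to compound for four days; 0% = vehicle DMSO and 100% = killing by high DMSO.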 The note with it: UWB1.289 ovarian carcinoma cells, stronger effect = higher value.
A short description of test [9]: growth inhibition, single agents and combos, LFS_MB_2R, cell-based, cisplatin combos, synergistic combos for chromothripsis tumors (AID 1671457).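 Further: cells exposed to compound for four days before readout.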 The note with it: LFS_MB_2R medulloblastoma cells, stronger effect = higher value.
Test [10] in a line: growth inhibition, MDA-MB-436, cell-based, BGB or cisplatin combos, synergistic combos for chromothripsis tumors (AID 1671458; call rule not given here;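 further: cells exposed for 96 hours; 0% = vehicle DMSO and 100% = killing by high DMSO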). The note with it: MDA-MB-436 breast carcinoma growth inhibition, drug combinations, stronger effect = higher value.
Test [11] is described as follows: UWB1.289_BRCA1 ovarian cancer growth, cell-based, BGB or cisplatin combinations (AID 1671459). The note with it: UWB1.289 BRCA1 ovarian carcinoma, drug combinations, stronger effect = higher value.
The nature of test [12]: drug combination toxicity in non-malignant astrocytes – cell-based, BGB or cisplatin IC20 combos, cytotoxicity control for chromothriptic childhood tumor combination screen (AID 1671460).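 Further: cells exposed to compounds for 96 hours before viability readout; 0% = vehicle and 100% = killing control.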 The note with it: Human astrocytes, viability inhibition, drug combinations, at 0.5 µM, stronger effect = higher value.
The nature of test [13]: BT084 cell growth, single and combined drugs, ICGC_MB145, cisplatin and BGB IC40 combos (AID 1671461).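 Further: cells exposed to drugs for 96 hours; 0% = vehicle DMSO and 100% = high DMSO full killing control.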 The note with it: BT084 medulloblastoma cells, drug combinations, stronger effect = higher value.
A short description of test [14]: RCMB18 cell growth, single agent and combined, cisplatin and BGB IC40 combos (AID 1671462).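 Further: cells exposed to compound for four days.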 The note with it: RCMB18 medulloblastoma cells, stronger effect = higher value.
A short description of test [15]: CRL1545 cell growth, single agent and combined, cisplatin and BGB IC20 combos (AID 1671464).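 Further: cells exposed to compound for 96 hours before readout; 0% = vehicle DMSO and 100% = high DMSO killing control.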 The note with it: CRL1545 osteosarcoma cells, stronger effect = higher value.
Test [16] in a line: galactose survival enhancers in mitochondrial complex I cybrids – cell-based, galactose medium, ATP luminescence, primary screen (AID 1645843;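 active means z-score of at least 1.8 in each of two replicates, scored against plate mean and spread of sample wells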;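 further: positive z means more ATP and so rescue of galactose-driven cybrid death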). The note with it: complex I mutant cybrid cells, 72 h, stronger effect = higher value.
Setting [17] is: measured here: combination with BGB IC40, at 0.05 µM.
Setting [18] is: measured here: with BGB IC20 combination, at 0.5 µM.
Setting [19] is: measured here: with cisplatin IC20 combination, at 0.5 µM.
Setting [20] is: measured here: combination with cisplatin, at 0.5 µM.
The mark [21] stands for this setting: measured here: combination with cisplatin, at 5 µM.

With `NC(=O)c1ncn(C2OC(CO)C(O)C2O)c1O` (configuration not stated), the inhibition in [1] (at 0.5 µM, stronger effect = higher value) was -12.6% (inactive); in [1] (measured here: combination with BGB IC20, at 0.005 µM), -7.32%; in test [1] (measured here: combination with BGB IC40, at 0.005 µM) it was -2.51%; in test [1] (setting [17]) it was -10.8%; in [1] (measured here: combination with cisplatin, at 0.5 µM, stronger effect = higher value), -6.4%; in test [1] (measured here: combination with cisplatin, at 5 µM, stronger effect = higher value) it was -30%. For the same compound, the inhibition in [2] (BGB combo, at 5 µM) is 5.04%; in test [2] (at 0.5 µM), 6.65% (inactive); in [2] (cisplatin combo, at 5 µM), -12.8%; in [2] (setting [18]), 16.7%; in [2] (setting [19]), 12.5%; in [2] (single agent, at 5 µM), -11%. In addition, the inhibition was 6.56% in test [3] (BGB IC20 combo, at 0.005 µM); -22.2% in test [3] (BGB IC40 combo, at 0.005 µM); -25% in [3] (BGB IC40 combo, at 0.05 µM); -19.3% (inactive) in test [3] (at 0.5 µM); -25% in test [3] (cisplatin combo, at 0.05 µM); -21.3% in [3] (cisplatin combo, at 0.5 µM). The inhibition was 9.18% in test [3] (cisplatin combo, at 5 µM); -10.8% in test [3] (measured here: 5 uM single agent, at 5 µM); -1.69% (inactive) in test [4] (at 0.5 µM); 11.9% in test [4] (setting [17]); 14.5% in [4] (setting [20]); 1.36% in test [4] (setting [21]). The inhibition in test [5] (at 0.5 µM) was -21.2% (inactive); in [5] (measured here: with BGB IC20, at 0.5 µM), -45.8%; in [5] (measured here: with BGB IC20, at 5 µM), -14%; in test [5] (measured here: with cisplatin IC20, at 0.5 µM), -13.3%; in test [5] (measured here: with cisplatin IC20, at 5 µM), 26.5%; in test [5] (single agent, at 5 µM), 4.97%. The inhibition in test [6] (at 0.5 µM) was -22.6% (inactive); in test [6] (measured here: combination with BGB at IC20, at 0.5 µM) it was -31.9%; in test [6] (measured here: combination with cisplatin at IC20, at 0.5 µM), -21.8%; in [7] (at 0.5 µM), -5.96% (inactive); in test [7] (measured here: combo with BGB at IC20, at 0.5 µM), -11.6%; in [7] (measured here: combo with cisplatin at IC20, at 0.5 µM), 0.212%. Further, the inhibition was 2.16% (inactive) in test [8] (at 0.5 µM); -15.4% in [8] (measured here: inhibition with BGB combination, at 0.05 µM); -3.17% in test [8] (measured here: inhibition with cisplatin combination, at 0.05 µM); -17.9% (inactive) in [9] (at 0.5 µM); -10.4% in test [9] (setting [20]); -9.64% in test [9] (setting [21]). For the same compound, the inhibition is -15.6% (inactive) in test [10] (at 0.5 µM); -16% in [10] (measured here: BGB combination, at 0.5 µM); -1.99% in [10] (measured here: BGB combination, at 5 µM); -28.5% in test [10] (measured here: cisplatin combination, at 0.5 µM); -10.8% in test [10] (measured here: cisplatin combination, at 5 µM); 5.96% in test [11] (BGB combination, concentration series, at 5 µM). The inhibition in [11] (at 0.5 µM) is 2.34% (inactive); in test [11] (cisplatin combination, concentration series, at 5 µM) it was 12.4%; in test [12], -5.39% (inactive); in [12] (measured here: combo with BGB IC20), -5.58%; in test [12] (measured here: combo with cisplatin IC20) it was -13.5%; in test [13] (at 0.5 µM), -0.897% (inactive). Besides, the inhibition in test [13] (cisplatin combination, at 0.5 µM) is 6.23%; in test [13] (cisplatin combination, at 5 µM), -20.7%; in test [13] (measured here: BGB IC40 combination 0.05 uM, at 0.05 µM) it was 5.17%; in test [13] (single agent, at 5 µM), -12.6%; in test [14] (at 0.5 µM), -9.69% (inactive); in test [14] (cisplatin combo, at 5 µM) it was 0.143%. Besides, the inhibition in test [14] (measured here: BGB IC40 combination, at 0.05 µM) is -17.2%; in test [14] (setting [20]) it was 9.55%; in test [14] (single agent, at 5 µM), -31.2%; in [15] (at 0.5 µM) it was -13.2% (inactive); in [15] (setting [18]), 2.45%; in [15] (setting [19]), -21%. Also, the inhibition in test [15] (single agent, at 0.05 µM) worked out at 13%; in [15] (single agent, at 5 µM), 22.2%.

Take `CCc1nc(C)ccc1OCC(=O)N1CCc2[nH]nc(C3CC3)c2C1`: the z-score in test [16] is -0.685 (inactive).

In the case of `CCCCC(CC)CN1CCc2[nH]nc(C3CC3)c2C1` (configuration not stated), the z-score in [16] is -0.03 (inactive).

Consider `Cc1nn(C)c(C)c1-c1ccnc(N2CCC(c3ccccc3Cl)C2)n1` (configuration not stated), for which, in test [16], the z-score is -1.27 (inactive).

`Cc1cc(NC(=O)CCC2CC2)n(C(C)C)n1`: in test [16], the z-score is -0.44 (inactive).
